Source: PubChem BioAssay (EPA / NIEHS)
The source made the active and inactive calls. How the source made its calls: active means hit-call score of the fitted dose curve at least 0.9, where 1 is the maximum; inactive means score below 0.9.

Columns and labels:
[1] = ATG_GLI_CIS: Attagene CIS-FACTORIAL HepG2 Assay for human Zinc Finger Protein GLI1 (AID 2282945); conditions: HepG2, Attagene cis-factorial reporter mRNA, GLI element; actives raise or lower the signal
Procedure, shortened: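 HepG2 cells transiently transfected with cis-promoter multiplexed reporter units report endogenous transcription factor activity. After 24 h chemical exposure, reporter mRNA was quantified by RT-PCR, 6-FAM labelling, HpaI digestion and capillary electrophoresis, with bidirectional fitting against DMSO.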

[2] = target: Bile acid receptor (Homo sapiens) (UniProt Q96RI1); experiment: ATG_IR1_CIS: Attagene CIS-FACTORIAL HepG2 Assay for human Nuclear Receptor Subfamily 1 Group H Member 4 (NR1H4), IR1 submotif (AID 2282946); conditions: IR1 reporter transcription, actives raise or lower the signal
Procedure, shortened: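 Transient MRTU transfection, HepG2; 24 h dosing; RNA → RT-PCR → 6-FAM primer extension → HpaI digest → capillary electrophoresis fluorescence. Gain/loss of signal fitted relative to DMSO.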

[3] = ATG_ISRE_CIS: Attagene CIS-FACTORIAL HepG2 Assay for human Interferon Regulatory Factor 1 (IRF1) binding to an Interferon-Stimulated Response Element (ISRE) (AID 2282948); conditions: HepG2 ISRE cis-reporter (Attagene), mRNA transcription readout; actives raise or lower the signal
Procedure, shortened: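 Transfected HepG2 (multiple reporter transcription units, cis elements) dosed 24 h. RNA → oligo(dT) RT → PCR → 6-FAM primer extension → HpaI → CE. DMSO = negative control/baseline.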

[4] = ATG_M_32_CIS: Attagene CIS-FACTORIAL HepG2 Assay for M32 Transcription Factor (Internal Marker) (AID 2282949); conditions: HepG2 Attagene cis-factorial M32 reporter, mRNA; actives raise or lower the signal;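 further: background control marker of the multiplexed CIS panel rather than a real target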
Procedure, shortened: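 Fluorescent capillary electrophoresis peaks of HpaI-digested, FAM-labelled RT-PCR reporter products give the signal. Source: transiently transfected human liver HepG2 cells, 24 h after chemical dosing; bidirectional fitting against DMSO.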

[5] = ATG_M_06_CIS: Attagene CIS-FACTORIAL HepG2 Assay for M06 Transcription Factor (Internal Marker) (AID 2282950); conditions: HepG2 Attagene CIS-FACTORIAL M06 internal marker reporter; actives raise or lower the signal
Procedure, shortened: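 Read-out is fluorescence of labelled reporter cDNA fragments resolved by capillary electrophoresis after RT-PCR. Cells: HepG2 carrying transfected cis-promoter reporter units, treated 24 h. Gain or loss of signal fitted relative to DMSO.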

[6] = target: Hypoxia-inducible factor 1-alpha (Homo sapiens) (UniProt Q16665); experiment: ATG_HIF1a_CIS: Attagene CIS-FACTORIAL HepG2 Assay for human Hypoxia Inducible Factor 1 (HIF1A) (AID 2282951); conditions: HepG2 Attagene cis-factorial HIF1a reporter transcription; actives raise or lower the signal
Procedure, shortened: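 Dosed 24 h, transfected HepG2 cells yielded total RNA whose reporter transcripts were RT-PCR-amplified and sized by capillary electrophoresis using fluorescent labelling; DMSO defined baseline, with gain and loss of signal both fitted.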

[7] = target: Hepatocyte nuclear factor 6 (Homo sapiens) (UniProt Q9UBC0); experiment: ATG_HNF6_CIS: Attagene CIS-FACTORIAL HepG2 Assay for human Hepatocyte Nuclear Factor 6 (HNF6) (AID 2282952); conditions: HepG2 Attagene cis-factorial HNF6 reporter transcription; actives raise or lower the signal
Procedure, shortened: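 HepG2 cells transiently transfected with cis-element-driven multiplexed reporter units measuring endogenous transcription factor activity. After 24 h exposure, reporter mRNA quantified by RT-PCR, FAM-labelled fragments and capillary electrophoresis; bidirectional fitting versus DMSO.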

[8] = target: Heat shock factor protein 1 (Homo sapiens) (UniProt Q00613); experiment: ATG_HSE_CIS: Attagene CIS-FACTORIAL HepG2 Assay for human Heat Shock Transcription Factor 1 (HSE) (AID 2282953); conditions: HepG2 HSE cis-reporter, Attagene RNA transcription; actives raise or lower the signal
Procedure, shortened: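 HepG2, transient MRTU transfection, cis-promoter reporters (endogenous TF activity). 24 h compound. RNA → oligo(dT) RT → PCR → 6-FAM primer extension → HpaI cut → CE. Bidirectional fit vs DMSO.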

[9] = ATG_MRE_CIS: Attagene CIS-FACTORIAL HepG2 Assay for human Metal Responsive Element (MRE) (AID 2282954); conditions: HepG2 MRE cis-reporter transcription, Attagene multiplex; actives raise or lower the signal
Procedure, shortened: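 Step one: transfect HepG2 with cis-regulated reporter units. Step two: dose 24 h. Step three: isolate RNA, RT-PCR, 6-FAM label, HpaI digest, capillary electrophoresis. Fit bidirectionally to DMSO.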

[10] = target: Paired box protein Pax-6 (Homo sapiens) (UniProt P26367); experiment: ATG_Pax6_CIS: Attagene CIS-FACTORIAL HepG2 Assay for human Paired Box 6 (PAX6) (AID 2282956); conditions: HepG2 CIS-FACTORIAL PAX6 reporter transcription, RNA readout; actives raise or lower the signal
Procedure, shortened: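 Transient MRTU transfection of HepG2 → compound exposure 24 h → TriZol RNA, oligo(dT) RT → PCR, 6-FAM primer extension, HpaI cut → capillary electrophoresis; activity fitted both directions against DMSO.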

[11] = ATG_PXRE_CIS: Attagene CIS-FACTORIAL HepG2 Assay for human Pregnane X Receptor Element (PXRE) (AID 2282957); conditions: HepG2 Attagene CIS-FACTORIAL PXRE reporter, mRNA; actives raise or lower the signal
Procedure, shortened: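 HepG2 cells transiently transfected with cis-element-driven multiplexed reporter units; after 24 h chemical exposure, reporter mRNA measured by RT-PCR, 6-FAM labelling, HpaI digestion and capillary electrophoresis. Bidirectional fitting relative to DMSO.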

[12] = ATG_PPRE_CIS: Attagene CIS-FACTORIAL HepG2 Assay for human Peroxisome Proliferator-activated Response Element (PPRE) (AID 2282958); conditions: HepG2 PPRE cis-element reporter, Attagene transcription factor profiling; actives raise or lower the signal
Procedure, shortened: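 Measured endpoint: PPRE-controlled reporter mRNA, detected by RT-PCR and capillary electrophoresis fluorescence, from transiently transfected HepG2 cells 24 h after dosing. Curves fitted in both directions using DMSO baseline.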

[13] = ATG_RORE_CIS: Attagene CIS-FACTORIAL HepG2 Assay for human RAR-related Orphan Receptor Element (RORE) (AID 2282959); conditions: HepG2 Attagene cis-factorial RORE reporter, mRNA; actives raise or lower the signal
Procedure, shortened: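 Transiently transfected HepG2 reporter cells were treated 24 h. Reporter transcripts were detected by RT-PCR and capillary electrophoresis, with bidirectional fitting against DMSO.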

[14] = ATG_Sox_CIS: Attagene CIS-FACTORIAL HepG2 Assay for human SRY-box transcription factor (SOX) (AID 2282960); conditions: HepG2 Attagene cis-factorial SOX reporter, mRNA; actives raise or lower the signal
Procedure, shortened: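 Gain- or loss-of-signal endpoint, fitted bidirectionally with DMSO as negative control. Based on reporter mRNA from transfected HepG2 cells harvested 24 h post-treatment and quantified via RT-PCR and capillary electrophoresis.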

[15] = target: Transcription factor Sp1 (Homo sapiens) (UniProt P08047); experiment: ATG_Sp1_CIS: Attagene CIS-FACTORIAL HepG2 Assay for human Specificity Protein 1 (Sp1) (AID 2282961); conditions: HepG2 Sp1 cis-reporter transcription, actives raise or lower the signal
Procedure, shortened: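 Endpoint reflects endogenous Sp1 transcriptional activity, not an exogenous fusion protein: HepG2 cells with transfected cis-regulated reporters, 24 h dosing, RT-PCR/capillary electrophoresis mRNA read-out, DMSO-normalised bidirectional fit.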

[16] = ATG_SREBP_CIS: Attagene CIS-FACTORIAL HepG2 Assay for human Sterol Regulatory Element Binding (SREBP) (AID 2282962); conditions: HepG2 Attagene cis-factorial SREBP reporter, mRNA; actives raise or lower the signal
Procedure, shortened: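 Transfected HepG2 (cis-regulated reporter library, endogenous TFs) → compound 24 h → total RNA → oligo(dT) RT → reporter-specific PCR → FAM primer extension, HpaI cut → CE fluorescence. Fit bidirectional vs DMSO.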

[17] = target: Signal transducer and activator of transcription 3 (Homo sapiens) (UniProt P40763); experiment: ATG_STAT3_CIS: Attagene CIS-FACTORIAL HepG2 Assay for human Signal Transducer and Activator of Transcription 3 (STAT3) (AID 2282963); conditions: HepG2, Attagene cis-factorial STAT3 reporter transcription; actives raise or lower the signal
Procedure, shortened: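 Transcript-level reporter assay. HepG2 transient MRTU transfection, 24 h exposure, fluorescence detection after RT-PCR and CE; DMSO baseline.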

[18] = ATG_TA_CIS: Attagene CIS-FACTORIAL HepG2 Assay for human TA Basal Promoter (AID 2282964); conditions: HepG2 Attagene CIS-factorial TA basal promoter reporter; actives raise or lower the signal
Procedure, shortened: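 Read-out: fluorescent reporter-transcript fragments resolved by capillary electrophoresis after RT-PCR and HpaI digestion. Source: HepG2 cells carrying transiently transfected multi-reporter cis constructs, treated 24 h. Endpoint fitted bidirectionally relative to DMSO.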

[19] = ATG_GRE_CIS: Attagene CIS-FACTORIAL HepG2 Assay for human Glucocorticoid Response Elements (GRE) (AID 2282947); conditions: HepG2 GRE cis-reporter, Attagene multiplex mRNA; actives raise or lower the signal
Procedure, shortened: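 Following 24 h chemical exposure of transiently transfected HepG2 cells, total RNA was reverse-transcribed and reporter cDNA amplified, fluorescently labelled and sized by capillary electrophoresis. Signal gain or loss was fitted relative to DMSO vehicle.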

[20] = ATG_PBREM_CIS: Attagene CIS-FACTORIAL HepG2 Assay for human Phenobarbital-responsive Enhancer Module (PBREM) (AID 2282955); conditions: HepG2 PBREM cis-reporter, Attagene multiplexed transcription; actives raise or lower the signal
Procedure, shortened: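 Transfected liver-derived HepG2 cells exposed 24 h; PBREM reporter transcript quantified via RT-PCR and capillary electrophoresis, with activity in either direction referenced to DMSO.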

Measured: AC50

Chain of Heat shock factor protein 1 (Homo sapiens) (Q00613 whole entry, looked up): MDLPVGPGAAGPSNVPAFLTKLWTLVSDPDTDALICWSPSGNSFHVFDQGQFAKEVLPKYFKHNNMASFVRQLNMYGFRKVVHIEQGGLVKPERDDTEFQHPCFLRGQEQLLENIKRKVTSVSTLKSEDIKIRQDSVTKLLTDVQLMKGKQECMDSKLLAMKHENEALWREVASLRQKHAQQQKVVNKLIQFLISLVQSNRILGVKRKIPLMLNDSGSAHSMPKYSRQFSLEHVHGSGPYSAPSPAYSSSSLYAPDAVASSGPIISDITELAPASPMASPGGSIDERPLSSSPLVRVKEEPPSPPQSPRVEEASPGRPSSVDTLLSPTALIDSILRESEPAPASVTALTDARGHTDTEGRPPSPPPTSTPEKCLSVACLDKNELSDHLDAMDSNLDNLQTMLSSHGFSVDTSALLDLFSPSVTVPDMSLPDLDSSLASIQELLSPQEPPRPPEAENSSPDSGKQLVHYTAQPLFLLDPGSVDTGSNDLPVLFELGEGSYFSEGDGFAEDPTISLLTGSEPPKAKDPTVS
Chain of Transcription factor Sp1 (Homo sapiens) (P08047 whole entry, looked up, the tested form may be a part): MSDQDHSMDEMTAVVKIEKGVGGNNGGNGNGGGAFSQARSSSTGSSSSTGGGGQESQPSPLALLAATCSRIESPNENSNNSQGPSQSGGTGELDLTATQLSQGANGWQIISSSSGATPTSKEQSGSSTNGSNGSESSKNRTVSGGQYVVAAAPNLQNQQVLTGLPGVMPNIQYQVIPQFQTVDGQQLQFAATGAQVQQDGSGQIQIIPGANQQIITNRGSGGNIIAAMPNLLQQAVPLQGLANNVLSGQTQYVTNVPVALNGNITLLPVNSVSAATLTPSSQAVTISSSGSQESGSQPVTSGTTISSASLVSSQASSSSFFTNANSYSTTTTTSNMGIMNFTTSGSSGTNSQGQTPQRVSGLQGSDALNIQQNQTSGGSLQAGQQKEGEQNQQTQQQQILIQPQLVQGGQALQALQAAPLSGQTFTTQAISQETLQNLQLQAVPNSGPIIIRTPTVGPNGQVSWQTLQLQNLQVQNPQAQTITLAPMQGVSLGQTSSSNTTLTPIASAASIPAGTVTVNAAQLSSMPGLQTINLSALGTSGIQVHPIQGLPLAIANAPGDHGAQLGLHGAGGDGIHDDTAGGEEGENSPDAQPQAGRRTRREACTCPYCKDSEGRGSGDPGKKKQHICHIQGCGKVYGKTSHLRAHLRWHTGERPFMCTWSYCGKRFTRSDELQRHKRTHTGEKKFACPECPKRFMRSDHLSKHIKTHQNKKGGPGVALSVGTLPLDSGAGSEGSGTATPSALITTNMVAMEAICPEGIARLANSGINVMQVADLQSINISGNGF
Chain of Hepatocyte nuclear factor 6 (Homo sapiens) (Q9UBC0 whole entry, looked up, the tested form may be a part): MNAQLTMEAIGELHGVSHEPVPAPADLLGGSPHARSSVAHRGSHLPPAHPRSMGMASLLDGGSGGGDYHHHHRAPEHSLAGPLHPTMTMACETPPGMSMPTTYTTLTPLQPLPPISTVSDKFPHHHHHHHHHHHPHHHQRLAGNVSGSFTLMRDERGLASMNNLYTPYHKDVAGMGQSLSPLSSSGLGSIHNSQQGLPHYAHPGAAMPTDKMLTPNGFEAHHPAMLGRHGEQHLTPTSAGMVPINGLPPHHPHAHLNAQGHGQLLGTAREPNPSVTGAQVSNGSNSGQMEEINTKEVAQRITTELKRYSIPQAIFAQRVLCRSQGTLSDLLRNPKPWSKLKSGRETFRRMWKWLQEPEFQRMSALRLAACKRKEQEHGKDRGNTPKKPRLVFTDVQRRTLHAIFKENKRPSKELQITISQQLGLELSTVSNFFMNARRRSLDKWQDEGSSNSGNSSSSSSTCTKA
Chain of Hypoxia-inducible factor 1-alpha (Homo sapiens) (Q16665 whole entry, looked up): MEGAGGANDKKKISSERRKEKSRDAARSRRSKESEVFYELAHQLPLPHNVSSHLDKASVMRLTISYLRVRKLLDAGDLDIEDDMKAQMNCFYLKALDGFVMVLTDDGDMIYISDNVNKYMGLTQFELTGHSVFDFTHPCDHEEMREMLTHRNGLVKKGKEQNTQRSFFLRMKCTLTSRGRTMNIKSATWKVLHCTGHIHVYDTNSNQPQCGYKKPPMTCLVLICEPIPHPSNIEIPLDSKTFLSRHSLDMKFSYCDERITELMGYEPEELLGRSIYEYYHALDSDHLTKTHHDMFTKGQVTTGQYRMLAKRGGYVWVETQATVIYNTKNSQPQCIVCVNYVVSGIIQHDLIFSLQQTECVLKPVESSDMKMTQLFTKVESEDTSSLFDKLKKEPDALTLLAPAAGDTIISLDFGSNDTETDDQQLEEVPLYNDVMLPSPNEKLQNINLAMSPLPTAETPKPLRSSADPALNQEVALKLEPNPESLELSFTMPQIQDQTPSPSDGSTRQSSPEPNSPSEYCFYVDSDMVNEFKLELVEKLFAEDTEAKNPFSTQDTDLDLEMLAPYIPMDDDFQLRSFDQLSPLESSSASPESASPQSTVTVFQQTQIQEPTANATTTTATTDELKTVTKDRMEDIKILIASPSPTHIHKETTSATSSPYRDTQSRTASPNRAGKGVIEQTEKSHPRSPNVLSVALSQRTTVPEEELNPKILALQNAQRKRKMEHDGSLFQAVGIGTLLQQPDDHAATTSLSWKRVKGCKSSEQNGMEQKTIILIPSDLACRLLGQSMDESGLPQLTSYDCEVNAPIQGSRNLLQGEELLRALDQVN
Chain of Bile acid receptor (Homo sapiens) (Q96RI1 whole entry, looked up): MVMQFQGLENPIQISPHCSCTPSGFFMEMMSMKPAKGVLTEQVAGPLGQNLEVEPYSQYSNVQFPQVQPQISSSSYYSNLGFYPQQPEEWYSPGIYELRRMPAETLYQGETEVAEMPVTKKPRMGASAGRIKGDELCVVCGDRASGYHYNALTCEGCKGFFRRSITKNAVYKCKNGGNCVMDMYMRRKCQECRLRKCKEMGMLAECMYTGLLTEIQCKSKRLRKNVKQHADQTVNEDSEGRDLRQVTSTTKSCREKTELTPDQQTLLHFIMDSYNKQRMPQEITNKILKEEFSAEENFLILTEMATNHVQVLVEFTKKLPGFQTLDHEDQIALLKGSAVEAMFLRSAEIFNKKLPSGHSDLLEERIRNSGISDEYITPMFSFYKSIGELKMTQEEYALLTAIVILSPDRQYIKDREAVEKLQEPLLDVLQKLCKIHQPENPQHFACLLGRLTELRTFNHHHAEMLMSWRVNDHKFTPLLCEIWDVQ
Chain of Signal transducer and activator of transcription 3 (Homo sapiens) (P40763 whole entry, looked up): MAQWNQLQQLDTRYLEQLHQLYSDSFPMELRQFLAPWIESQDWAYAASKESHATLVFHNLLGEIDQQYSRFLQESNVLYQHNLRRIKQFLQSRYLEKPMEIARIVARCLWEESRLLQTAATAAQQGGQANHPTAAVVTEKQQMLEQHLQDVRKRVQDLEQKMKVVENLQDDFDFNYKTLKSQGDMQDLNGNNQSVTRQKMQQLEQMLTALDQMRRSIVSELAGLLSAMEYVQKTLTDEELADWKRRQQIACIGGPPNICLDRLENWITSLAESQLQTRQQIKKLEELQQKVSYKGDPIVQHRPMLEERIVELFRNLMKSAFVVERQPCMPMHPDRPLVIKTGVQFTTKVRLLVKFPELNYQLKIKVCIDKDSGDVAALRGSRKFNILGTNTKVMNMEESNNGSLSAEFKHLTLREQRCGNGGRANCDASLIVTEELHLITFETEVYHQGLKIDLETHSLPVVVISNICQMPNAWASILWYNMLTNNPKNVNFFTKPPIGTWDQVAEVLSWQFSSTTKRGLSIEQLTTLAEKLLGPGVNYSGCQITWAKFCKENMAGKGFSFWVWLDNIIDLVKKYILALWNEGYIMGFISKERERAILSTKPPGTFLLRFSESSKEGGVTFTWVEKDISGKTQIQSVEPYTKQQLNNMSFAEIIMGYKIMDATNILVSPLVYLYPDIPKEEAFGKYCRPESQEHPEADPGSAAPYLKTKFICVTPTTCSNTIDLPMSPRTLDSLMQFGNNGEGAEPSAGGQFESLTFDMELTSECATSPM
Chain of Paired box protein Pax-6 (Homo sapiens) (P26367 whole entry, looked up): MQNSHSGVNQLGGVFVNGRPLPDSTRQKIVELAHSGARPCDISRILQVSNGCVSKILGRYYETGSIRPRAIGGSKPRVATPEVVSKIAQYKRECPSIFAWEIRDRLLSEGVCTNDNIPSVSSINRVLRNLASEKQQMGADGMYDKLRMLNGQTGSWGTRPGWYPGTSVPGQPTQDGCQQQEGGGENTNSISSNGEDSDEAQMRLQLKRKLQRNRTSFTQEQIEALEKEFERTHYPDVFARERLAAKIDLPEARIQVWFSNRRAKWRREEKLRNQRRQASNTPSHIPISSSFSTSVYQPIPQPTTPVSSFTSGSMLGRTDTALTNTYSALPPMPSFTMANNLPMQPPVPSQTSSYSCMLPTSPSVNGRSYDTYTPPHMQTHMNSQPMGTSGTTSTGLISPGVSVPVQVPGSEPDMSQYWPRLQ

CC(C)C(=O)OCCc1ccccc1
inactive: [1] | [2] | [3] | [4] | [5] | [6] | [7] | [8] | [9] | [10] | [11] | [12] | [13] | [14] | [15] | [16] | [17] | [18]

CC(C=O)c1ccccc1 (stereo not given)
active: [11] 6.81 µM
inactive: [1] | [2] | [19] | [3] | [4] | [5] | [6] | [8] | [9] | [10] | [12] | [13] | [14] | [15] | [16] | [17]

CCCCCCCCCCCCCC(=O)OC(C)C
inactive: [1] | [2] | [3] | [4] | [5] | [6] | [7] | [8] | [9] | [10] | [11] | [13] | [14] | [15] | [16] | [17] | [18]

Cc1cc(=O)[nH]c(=O)[nH]1
active: [11] 24.8 µM
inactive: [1] | [2] | [19] | [3] | [4] | [5] | [6] | [9] | [10] | [12] | [13] | [14] | [15] | [16] | [18]

Cc1ccc(C)c(OCCCC(C)(C)C(=O)O)c1
inactive: [1] | [2] | [3] | [4] | [5] | [7] | [8] | [9] | [13] | [14] | [15] | [16]
active: [11] 22.5 µM

CC(=O)c1ccccc1O
inactive: [1] | [2] | [3] | [4] | [5] | [6] | [7] | [9] | [20] | [10] | [11] | [13] | [15] | [16] | [17]

N#Cc1ccc(C2CCCc3cncn32)cc1 (stereo not given)
inactive: [1] | [19] | [3] | [4] | [5] | [6] | [7] | [8] | [9] | [20] | [10] | [12] | [13] | [14] | [15] | [16] | [17]
active: [11] 23.9 µM

CCN(CC)c1cccc(C)c1
inactive: [1] | [2] | [3] | [4] | [5] | [6] | [7] | [8] | [9] | [10] | [13] | [14] | [15] | [16] | [17] | [18]
